Assay results published in PubChem BioAssay AID449762 (Southern Research Specialized Biocontainment Screening …, 2010).
The campaign covered roughly 330,000 compounds. About 1,900 (0.58%) were called active. About 4% were inconclusive and are not listed. Cut-off read from the data, not from the text of the source: inconclusive = inhibition above about 70% without an active follow-up result; inactive = below that. These entries were drawn from the full list. Potency and affinity values are given separately.

Assay: M. tuberculosis growth inhibition, HTS (AID 449762);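 note: bacterial growth assessed after seven days of incubation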
Details: M. tuberculosis H37Rv growth inhibition, 7H9 media; at 25 µM; active compounds read high

| Compound | inhibition |
| --- | --- |
| Cc1cc(=O)oc2cc(OCC(=O)N3CCN(C(C)c4ccccc4)CC3)c(Cl)cc12 (stereo unspecified) | -5.58% (inactive) |
| CCC(C)N1CCN(C(=O)Cc2ccccc2)CC1 (stereo unspecified) | 4.3% (inactive) |
| Cc1ccc(NC(=O)CN(C)C(=O)c2cccc(S(=O)(=O)NCc3ccccc3)c2)cc1 | 2.27% (inactive) |
| CCOc1ccc(CCNC(=O)c2ccc(CS(=O)Cc3ccc(Cl)cc3)o2)cc1 (stereo unspecified) | -1.24% (inactive) |
| O=C(NCCc1ccccc1)c1ccc(CS(=O)Cc2ccc(Cl)cc2)o1 (stereo unspecified) | 3.87% (inactive) |
| CCCn1c(N)cc(=O)n(CCC)c1=O | 8.69% (inactive) |
| Clc1ccccc1CN1CCN(c2ccccc2Cl)CC1 | -2.43% (inactive) |
| COc1cccc(-c2cc3nc4c(c(N5CCC6(CC5)OCCO6)n3n2)CCCC4)c1 | 12.8% (inactive) |
| CN(C)CCCNc1c2c(nc3cc(-c4cccc(F)c4)nn13)CCC2 | 1.49% (inactive) |
| Clc1cccc(-c2cc3nc4c(c(N5CCOCC5)n3n2)CCCC4)c1 | 58.9% (inactive) |
| c1coc(CNc2c3c(nc4ncnn24)CCCC3)c1 | -6.82% (inactive) |
| C(=NCCCN1CCOCC1)c1ccc2c(c1)OCO2 | -12.4% (inactive) |
| COc1cc(NC(=O)C23CC4CC(C2)CC(n2nnc(C)n2)(C4)C3)c(OC)cc1Cl | 2.98% (inactive) |
| COc1cc2cc(C(c3nnnn3C3CCCC3)N3CCc4ccccc43)c(=O)[nH]c2cc1OC (stereo unspecified) | 0.64% (inactive) |
| CCC(C)(C)n1nnnc1C(c1cc2cc(OC)ccc2[nH]c1=O)N1CCc2ccccc21 (stereo unspecified) | 64.6% (inactive) |
| COc1ccc(CN2CCCC(C(=O)c3cccc(OC(C)C)c3)C2)cc1Cn1cccn1 (stereo unspecified) | -6.67% (inactive) |
| COc1ccc(CN2CCCC(C(=O)c3ccc(Cl)cc3)C2)cc1Cn1cccn1 (stereo unspecified) | -5.07% (inactive) |
| COC12C(COC(N)=O)C3=C(C(=O)C(C)=C(N)C3=O)N1CC1C2N1C (stereo unspecified) | 100% (inactive) |
| CCCNC1=C(C)C(=O)C2=C(C1=O)C(COC(N)=O)[C@]1(OC)C3NC3CN21 (stereo partly specified) | -1.51% (inactive) |
| CC(=O)N1CCN(c2ccc(NC(=S)NC(=O)/C=C/c3ccccc3)cc2)CC1 | 1.44% (inactive) |
| COC(=O)c1cc(N=Cc2c(O)c3ccccc3oc2=O)cc(C(=O)OC)c1 | -16.3% (inactive) |
| CCOC(=O)c1ccccc1N=Cc1c(O)c2ccccc2oc1=O | 5.1% (inactive) |
| CCOC(=O)c1ccc(N=Cc2nc(-c3ccccc3)oc2OC(C)=O)cc1 | 39.2% (inactive) |
| Cn1c(/C=N/O)nc2ccccc21 | -1.93% (inactive) |

| Compound | inhibition |
| --- | --- |
| COc1ccc(C(O)c2ncc(C(F)(F)F)cc2Cl)cc1 (stereo unspecified) | 12.8% (inactive) |
| Cc1cc(C(=O)N/N=C2\CC(=O)CC(C)(C)C2)c2ccccc2n1 | 5.98% (inactive) |
| COCCn1c(NCc2ccc(C)cc2)nc2c1c(=O)[nH]c(=O)n2C | 2.2% (inactive) |
| COc1cccc(NC(=O)C2CCCO2)c1 (stereo unspecified) | 0.33% (inactive) |
| CC(C)CC1Nc2ccc(C(=O)NCCCN3CCOCC3)cc2NC1=O (stereo unspecified) | 7.57% (inactive) |
| N#Cc1c(-c2ccc(Cl)cc2)ccn2nc(CCC(=O)O)nc12 | 0.53% (inactive) |
| CCc1nc2c(C#N)c(-c3ccc(Cl)cc3)ccn2n1 | -11.1% (inactive) |
| O=C(COC(=O)CNC(=O)c1cccc(OC(F)F)c1)NCc1ccc2c(c1)OCO2 | 7.07% (inactive) |
| Cc1ccc(NC(=O)c2cccc(-n3cnnn3)c2)cc1Cl | 4.03% (inactive) |
| CCN1CC(CN(C)Cc2nc(Cc3ccccc3)no2)CC1=O (stereo unspecified) | 3.14% (inactive) |
| O=C1c2ccccc2S(=O)(=O)c2cc(C(=O)N3CCN(c4ccc(Cl)cn4)CC3)ccc21 | 14% (inactive) |
| O=C1c2ccccc2S(=O)(=O)c2cc(C(=O)N3CCN(c4ccccc4)CC3)ccc21 | 4.82% (inactive) |
| O=C(OCC(=O)N1CCCc2ccccc21)c1cccnc1Cl | 0.07% (inactive) |
| COC(=O)N/N=C/c1ccccc1 | -2.71% (inactive) |
| COC(=O)N/N=C/c1ccccc1Cl | -1.15% (inactive) |
| COc1ccc(NC(=O)CSc2ccccc2)cc1S(=O)(=O)N1CCOCC1 | 9.25% (inactive) |
| CC(Nc1cc(N2CCN(C(=O)C(C)(C)C)CC2)ccc1[N+](=O)[O-])c1ccccc1 (stereo unspecified) | 6.58% (inactive) |
| CCCCc1nnc(NC(=O)c2ccc(N3CCCC3=O)cc2)s1 | 0.88% (inactive) |
| Cc1cc(NCCO)nc(-n2nc(C)cc2C)n1 | 1.56% (inactive) |
| CCOc1ccc(Nc2cc(C)nc(N3CCOCC3)n2)cc1 | -6.87% (inactive) |
| Cc1occc1C(=O)Nc1nnc(C(F)(F)F)s1 | -11.4% (inactive) |
| C(#Cc1ccc2c(c1)COc1c3ccccc3nn1-2)c1ccccc1 | -2.59% (inactive) |
| C#Cc1ccc2c(c1)COc1c3ccccc3nn1-2 | 26.7% (inactive) |
| COc1ccc(C(CNC(=O)Nc2ccc(Cl)cc2)N2CCN(C)CC2)cc1 (stereo unspecified) | 6.3% (inactive) |

| Compound | inhibition |
| --- | --- |
| COc1cccc(NC(=O)[C@@H]2CCCN2C(=O)C2CCN(S(=O)(=O)c3ccc(C)cc3)CC2)c1 | -6.02% (inactive) |
| CC(C)(C)Nc1nc(N2CCCC2)nc(N2CCCC2)n1 | 8.96% (inactive) |
| CCNc1nc(NC(C)(C)C)nc(N2CCCC2)n1 | 12.8% (inactive) |
| O=C(COc1ccccc1Br)c1ccc2c(c1)OCO2 | -8.06% (inactive) |
| CC/C(=N\NC(=S)Nc1cccc(C)c1)c1ccccc1 | 4.58% (inactive) |
| C/C(=N\NC(=S)Nc1cccc(C)c1)c1cc2ccccc2o1 | 67.2% (inactive) |
| Cc1ccc2cc(C)c3nnc(SCC(=O)N4CCN(C(=O)c5ccco5)CC4)n3c2c1 | -3.44% (inactive) |
| O=C(CSc1nc(Nc2ccccc2)nc(N2CCOCC2)n1)Nc1ccccc1Cl | -2.86% (inactive) |
| COc1ccc(Cl)cc1NC(=O)CSc1nc(Nc2ccccc2)nc(N2CCOCC2)n1 | -3.97% (inactive) |
| COc1ccccc1OCCNC(=O)C1CC(=O)N(Cc2ccc(C)cc2)C1 (stereo unspecified) | -0.95% (inactive) |
| Cc1csc(SCC(=O)NC(=O)NCc2ccccc2)n1 | -2.35% (inactive) |
| O=C(NC(=S)Nc1ccc2oc(=O)ccc2c1)c1cccc(Cl)c1 | 5.43% (inactive) |
| CC(C)(C)N=C1NC(=NC(C)(C)C)c2ccccc21 | 1.58% (inactive) |
| Cc1ccc(NC(=O)CCc2ccc(C)o2)cc1 | 23.4% (inactive) |
| Cc1cccc(NC(=O)CCc2ccc(C)o2)c1 | -15.4% (inactive) |
| CCOc1ccc(N(CC(=O)NC2CCCC2)C(=O)CCCC(=O)Nc2ccccn2)cc1 | -1.21% (inactive) |
| CCCNC(=O)c1cc2c3ccccc3n(C)c2s1 | -14.8% (inactive) |
| CCc1cc(C(=O)NCC2CCCO2)sc1C (stereo unspecified) | -1.92% (inactive) |
| CCc1cc(C(=O)NNC(=O)CCN2CCN(c3ccccc3)CC2)sc1C | -4.59% (inactive) |
| CC(=O)NNC(=O)c1cc2c3ccccc3n(C)c2s1 | -4.02% (inactive) |
| C/C(=N/NS(=O)(=O)c1ccc(Br)cc1)c1c[nH]c2ccccc12 | 2.63% (inactive) |
| CCOc1ccc(CN2CCNC(=O)C2CC(=O)N(C)CC2CCOCC2)cc1 (stereo unspecified) | 5.35% (inactive) |
| COc1cc(C(=O)NCC(=O)Nc2c(C)cccc2C)ccc1OCc1ccccc1 | -1.77% (inactive) |
| COc1ccc(C(=O)N2CCC(n3nccc3NC(=O)C3CC3)CC2)cc1F | 0.61% (inactive) |

| Compound | inhibition |
| --- | --- |
| COc1cc(/C=C2/C(=N)N3N=C(CC(=O)N4CCOCC4)SC3=NC2=O)ccc1OCc1ccccc1F | 0.04% (inactive) |
| Cc1ccc(S(=O)(=O)N(C)c2ccc(C(=O)N3CCC(C(N)=O)CC3)cc2)cc1 | -5.27% (inactive) |
| CCOC(=O)N1CCN(C(=S)NC(=O)c2cccc(OC)c2)CC1 | -0.27% (inactive) |
| CN(C)CCCN1C(=O)c2cccc3cccc(c23)C1=O | -1.82% (inactive) |
| O=C(O)CCCN1C(=O)c2cccc3cccc(c23)C1=O | -5.41% (inactive) |
| O=C1/C(=C/Nc2cccc([N+](=O)[O-])c2)CCc2ccccc21 | 2.58% (inactive) |
| O=C1CCCC/C1=C/Nc1ccc2c(c1)OCO2 | 59.1% (inactive) |
| Cc1cccc(C(=O)NCCc2csc(C)n2)c1 | -0.44% (inactive) |
| CCCCC(CC)C(=O)N1CCN(C(=O)c2ccco2)CC1 (stereo unspecified) | -4.92% (inactive) |
| CCc1nc(Nc2ccccc2OC)c2oc3ccccc3c2n1 | 2.96% (inactive) |
| COc1ccc(C(=O)NCc2nnc(SCC(=O)c3ccc(F)cc3)n2C)cc1OC | -0.94% (inactive) |
| CNC1=C(N(C(C)=O)c2ccc(Br)cc2)C(=O)c2ccccc2C1=O | -2.3% (inactive) |
| CN(CC(=O)NCCc1ccc(F)cc1)Cc1ccccc1 | -0.22% (inactive) |
| CC(=O)N(C1=C(N)C(=O)c2ccccc2C1=O)c1ccccc1 | -1.88% (inactive) |
| CC(CCc1ccccc1)NC(=O)CN(C)Cc1ccc(F)cc1 (stereo unspecified) | 0.05% (inactive) |
| CC1CCCCC12NC(=O)N(CC(=O)OCc1ccc(Br)cc1)C2=O (stereo unspecified) | 5.76% (inactive) |
| CN(C)S(=O)(=O)c1ccc(C(=O)NNC(=O)C2COc3ccccc3O2)cc1 (stereo unspecified) | 2.93% (inactive) |
| O=C(O)c1cc(N/N=C/c2ccc(OCc3ccccc3)cc2)ccc1Cl | -0.4% (inactive) |
| COc1ccc(C=NOCC(=O)OCC(=O)Nc2ccc(OC)cc2)cc1 | 4.42% (inactive) |
| CN(C(=O)CO/N=C/c1ccc(Cl)cc1)c1ccccc1 | -0.18% (inactive) |
| CC(C)Oc1ccc(/C(O)=C2/C(=O)C(=O)N(CCN(C)C)C2c2cccs2)cc1 (stereo unspecified) | 4.08% (inactive) |
| CCCOc1ncnc2c1[nH]c1ccc(C)cc12 | 6.51% (inactive) |
| O=C(NCc1ccccn1)C(=O)Nc1nc(-c2ccccc2)cs1 | 55.8% (inactive) |
| O=C(NCc1ccccc1)C(=O)Nc1nc(C23CC4CC(CC(C4)C2)C3)cs1 | 1.12% (inactive) |
